An excerpt weighted towards active compounds, which were near 12% of everything screened.
Sfp inh: inhibitors of Bacillus subtilis Sfp phosphopantetheinyl transferase | 3.5% of 310,000 active | Biochemical Sfp PPTase activity, qHTS | Potency, µM, inactives show largest response in the series, negative = inhibition, hits mostly inhibitors | Q9F4F7;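 note: the enzyme is Sfp with the accession as filed and its product quenches rhodamine fluorescence; 0% = enzyme reaction without inhibitor and -100% = no enzyme wells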
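Reaction rates are the 30-min fluorescence difference (ex 525, em 598 nm) in wells containing 15 nM Sfp, 5 uM rhodamine-CoA and 12.5 uM BHQ-2-YbbR at pH 7.6 with 10 mM MgCl2.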
BAZ2B inh: blocks human BAZ2B | 4.4% of 360,000 active | Q9UIF8 | AID 504333 | Potency, µM (doses to about 114 µM), for the others: at the highest dose activity change, negative = inhibition, actives largely listed as inhibitors | AlphaScreen BAZ2B-H3K14Ac peptide displacement; note: % is set by controls: 0 for no effect and ±100 for the full control effect; nearly all actives have a fitted effect of over 60% in size
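Inhibition is scored as reduced AlphaScreen emission. The BAZ2B/b-H3(5-23)K14Ac complex (50 nM each) in PBS pH 7.4, 0.01% Tween-20 meets compound (up to 110 uM) for 30 min at RT before bead addition.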
L3MBTL1 inh: inhibitors of human L3MBTL1; AlphaScreen L3MBTL1–H3K9me1 peptide binding; Potency, µM (titrated, usually from 57.1 µM), without a hit: at the highest dose activity, negative = inhibition, actives largely listed as inhibitors; 0.66% of 230,000 active; AID 485360; note: % is set by controls: 0 for no effect and ±100 for the full control effect; nearly all actives have a fitted effect of over 60% in size
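First, the protein-peptide complex forms for 30 min at room temperature (L3MBTL1 50 nM, biotinylated H3K9me1 peptide 75 nM). Next, compounds are pin-transferred and incubated 30 min. Finally, AlphaScreen beads are added and read after 30 min.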
G9a inh: G9a (human) methyltransferase inhibition; G9a H3K9 monomethylation, AlphaScreen, 2 h; AID 504332; Potency, µM (highest dose often 102 µM), inactives show top-dose activity, negative = inhibition, most hits filed as inhibitors; 8.8% of 350,000 active; Q96KQ7; note: % is set by controls: 0 for no effect and ±100 for the full control effect; nearly all actives have a fitted effect of over 75% in size
Target sequence (Q96KQ7 913-1193 limits assumed): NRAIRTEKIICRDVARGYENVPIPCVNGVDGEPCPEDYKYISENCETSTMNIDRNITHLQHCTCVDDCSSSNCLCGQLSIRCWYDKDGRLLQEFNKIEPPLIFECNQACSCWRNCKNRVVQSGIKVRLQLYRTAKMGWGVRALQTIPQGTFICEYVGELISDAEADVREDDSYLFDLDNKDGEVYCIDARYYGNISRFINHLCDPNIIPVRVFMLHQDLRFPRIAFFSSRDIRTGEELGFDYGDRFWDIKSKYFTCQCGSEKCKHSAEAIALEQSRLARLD
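G9a (20 nM) was preincubated 15 min with compound, then reacted 2 h at room temperature with 500 nM biotin-H3K9 peptide and 20 µM SAM. Monomethyl-H3K9 detected by AlphaScreen using anti-H3K9me1 antibody.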
JMJD2A Tudor inh: blocks the human JMJD2A Tudor domain; O75164; AlphaScreen JMJD2A-Tudor / H3K4me3 peptide binding; Potency, µM (titrated, usually from 114 µM), for inactives: at the highest dose activity change, negative = inhibition, usual class: inhibitors; 4.4% of 390,000 active; AID 504339; note: % is set by controls: 0 for no effect and ±100 for the full control effect; nearly all actives have a fitted effect of over 50% in size
HP1b chromo inh: HP1-beta chromodomain-methylated histone interaction inhibition | AlphaScreen HP1-beta / biotin-H3K9me3 peptide binding | P83916 | 0.56% of 390,000 active | AID 540317 | Potency, µM (highest dose often 114 µM), inactives show at the top dose activity change, negative = inhibition, hits mostly inhibitors; note: nearly all actives have a fitted effect of over 70% in size
Target sequence (P83916 whole entry, looked up): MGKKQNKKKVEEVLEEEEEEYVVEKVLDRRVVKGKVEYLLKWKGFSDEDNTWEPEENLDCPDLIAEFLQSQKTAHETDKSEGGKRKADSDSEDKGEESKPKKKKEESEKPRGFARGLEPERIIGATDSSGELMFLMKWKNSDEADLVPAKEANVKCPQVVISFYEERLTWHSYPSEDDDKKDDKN
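AlphaScreen: HP1-beta (50 nM) preformed 30 min with biotin-H3(1-18)K9me3 peptide (50 nM) in PBS pH 7.4, 0.01% Tween-20. Compound added for 30 min at RT, then streptavidin donor/nickel chelate acceptor beads (10 ug/mL) for 30 min.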
* marks the source's active call; other numbers are inactive results; ? = inconclusive; / = no result given; [ ] = dose if it differs, or a comment. Calls come from the whole dose curve; as a rule, active = well fitted curve in the direction sought with a large enough effect; inconclusive = small, poorly fitted or top-dose-only effect, or another doubt; inactive = no such curve, though single readings can be large; an effect the other way counts as inactive or inconclusive. Potency is the fitted concentration of half-maximal effect.

SMILES | Sfp inh | BAZ2B inh | L3MBTL1 inh | G9a inh | JMJD2A Tudor inh | HP1b chromo inh
COc1ccc(NC(=O)c2c(NCc3cccc(F)c3)sc3c2CCCC3)c(OC)c1 | / | 25µM* | / | 10µM* | ? | ?
COc1cccc(CCNC(=O)c2cnc3sc(N4CCCCCC4)nn3c2=O)c1 | / | -1% | / | -6%[59 µM] | -9% | 18%
Cc1nn(C)c(C)c1C1Nc2ccccc2C(=O)N1O (centres undefined) | -3% | -19% | 12% | 13µM* | -13%[57.1 µM] | 50%
Cc1ccc(CCNC(=O)CN2C(=O)COc3ccc(S(=O)(=O)N4CCCCCC4)cc32)cc1 | / | -17% | / | -9%[59 µM] | -15% | 38%
Cc1noc(C)c1C(=O)N1CCC[C@@]2(CCN(C(=O)Nc3cccc(C#N)c3)C2)C1 | 16% | / | / | 0%[12.7 µM] | / | /
S=C(NCCCc1cnc[nH]1)NCCCN(Cc1ccc(Cl)cc1)c1cc(-c2ccccc2)ccn1 | / | / | / | / | 56µM* | ?
CCc1ccc2c(c1)Sc1ccccc1CC2N1CCN(C)CC1 (centres undefined) | / | / | / | / | -35% | -9%
CCc1ccc2nc(N(CCCN(C)C)C(=O)c3ccc(S(=O)(=O)N4CCCC4)cc3)sc2c1 | 1% | -30% | / | 50µM* | -35% | 18%
COC(=O)c1cc(=O)n(Cc2ccc3c(c2)OCO3)c(=Nc2ccccc2)s1 | -17% | ? | -4% | ? | ? | -17%
Cc1ccc(C(=O)CSc2cc(C)[nH]c(=O)n2)cc1 | -21% | 45µM* | / | -9%[0.501 µM] | ? | -4%
C=C(Cl)COc1ccc2c(CC)cc(=O)oc2c1 | 6% | 8% | 8% | 2%[59 µM] | 26% | 74%
CCOc1ccc(C2NC(=O)c3sc(=S)n(-c4ccccc4)c3N2)cc1 (centres undefined) | ? | ? | 3% | 32µM* | -28% | 20%
CNCc1ccccc1Sc1ccc(O)c(O)c1 | ? | ? | ? | 13µM* | 79µM* | ?
Cc1nn(-c2nnc(NCc3ccccc3)nn2)c(C)c1Br | -4% | 35µM* | -29% | 13µM* | 50µM* | ?
C=CCn1c(SCc2csc(C)n2)nc2sc3c(c2c1=O)CCC(C)C3 (centres undefined) | ? | -3% | 4% | 20%[59 µM] | 22% | 55%
CC(=O)c1c(C(C)=O)c(C)n(-c2ccc(O)cc2)c1C | 11% | -39% | / | -1%[59 µM] | -29% | 6%
CC1CCN(S(=O)(=O)c2cc(C(=O)NCc3ccc(N(C)C)cc3)n(C)c2)CC1 | / | 35µM* | / | 10µM* | 56µM* | -9%[57 µM]
Cc1cc(C)cc(NC(=O)C(=O)NC(C)c2ccccc2)c1 (centres undefined) | / | 2% | / | 1%[59 µM] | -15% | 26%
Cc1ccc(S(=O)(=O)NCCc2nnc3ccc(SCc4ccccc4F)nn23)cc1 | / | ? | / | -29%[59 µM] | -22% | 17%
CCOC(=O)CC(NC(=O)Cn1nnc(-c2ccc(C(F)(F)F)cc2)n1)c1ccc(C)cc1 (centres undefined) | / | -12% | / | 3%[59 µM] | -20% | 16%
CN(C(=O)CC(=O)Nc1ccc2nc3n(c(=O)c2c1)CCCCC3)c1ccccc1F | / | -1% | / | -8%[59 µM] | -8% | 18%
CCCCNC(=O)c1sc(=S)n2c1[nH]c(=O)c1ccc(C(=O)NCCc3ccc(OC)c(OC)c3)cc12 | 12% | ? | / | 25µM* | -26% | -23%[57 µM]
CNC(=S)NNC(=O)c1cn(C)nc1C | 79µM* | -8% | 14% | 40µM* | -10% | 54%
c1ccc(-c2csc(NNC3=NCCCCC3)n2)cc1 | 40µM* | ? | / | 10µM* | -2%[11.4 µM] | ?
CCN(C(=O)Cn1c(=O)oc2cc(S(=O)(=O)N3CCCC3)ccc21)c1cccc(C)c1 | / | 2% | / | 1%[59 µM] | -11% | 39%
SMILES | Sfp inh | BAZ2B inh | L3MBTL1 inh | G9a inh | JMJD2A Tudor inh | HP1b chromo inh
CCc1nc(NCC(C)C)c(C#N)c2c1COC(C)(C)C2 | 8% | -3% | 0% | -5%[59 µM] | 8% | 42%
COc1ccc(CNC(=O)C2CCN(c3nc4ccccc4[nH]3)CC2)cc1OC | / | 3% | / | 1%[59 µM] | 3% | 25%[57 µM]
CCSc1ccc2nnc(-c3cccs3)n2n1 | 5% | -27% | 8% | ? | -16% | 20%
COC(=O)c1ccccc1NC(=O)CCc1c(C)nc2c(c(C)nn2-c2ccccc2)c1C | / | 2% | / | 37%[59 µM] | -10% | 74%
c1ccc(-c2nc(-c3ccccn3)nc(-c3ccccn3)n2)nc1 | ? | -4% | / | 47%[59 µM] | -18% | 10%
Cc1cccc(NC(=O)CSc2nc(-c3ccco3)nc3cc(=O)[nH]n23)c1 | / | 79µM* | 3% | 14%[12.7 µM] | -20% | 27%
COc1ccccc1NC(=O)CN1CCN(c2ccc(F)cc2)CC1 | / | / | / | / | ? | 3%
S=c1[nH]nc(-c2ccco2)n1/N=C/c1cccc(Cl)c1Cl | 1% | 50µM* | -6% | 1.4µM* | 35µM* | -38%
CCNC(=O)CCSc1nc(C)cc(C)n1 | 32µM* | 0% | ? | 3.5µM* | ? | 10%
COc1ccccc1Nc1sc(C(=O)c2ccc3c(c2)OCO3)c(N)c1S(=O)(=O)c1ccccc1 | / | 4% | / | 2%[59 µM] | -23% | 26%[57 µM]
CN1CCN2c3ccccc3CC3(C(=O)OC(C)(C)OC3=O)C2C1 (centres undefined) | / | / | / | / | 5%[57.1 µM] | 21%[57 µM]
NC(=O)c1ccc(N=Cc2c(O)ccc3ccccc23)cc1 | / | / | / | / | ? | 5%
O=C(/C=C\c1ccc(-c2ccccc2)o1)c1ccccc1 | 11µM* | 32µM* | -20% | 10µM* | -32% | ?
Oc1c(CN2CCCC(C(F)(F)F)C2)cc(Cl)c2ccccc12 (centres undefined) | -12% | -29% | / | 40µM* | -24% | -2%
CC12CCC(c3c1nc1ccccc1[n+]3[O-])C2(C)C (centres undefined) | 8% | 4% | 5% | 10%[59 µM] | 45µM* | 5%
Cc1c(Cl)cccc1NC(=O)CSc1nnc(C)n1-c1ccccc1 | 7% | / | -6% | 7%[59 µM] | -14% | 26%
CN(CC(=O)Nc1cccc(F)c1)C(=O)c1ccc2c(c1)CC(c1ccccc1)OC2=O (centres undefined) | / | ? | -4% | 14µM* | ? | -2%
COc1cccc([C@@H]2Oc3ccc(OC)cc3C(=O)[C@H]2OC(=O)NCc2ccc3c(c2)OCO3)c1 | 1% | -19% | -16% | 45µM* | / | /
NCCn1c(=O)c(CCc2ccccc2)nc2cncnc21 | -28% | / | / | 2%[0.501 µM] | / | /
COc1cc(/C=C/c2cccc[n+]2C)ccc1OCC(=O)Nc1ccccc1 | -12% | -15% | / | 45µM* | -10% | 9%
CC(C)(COP(=O)(O)OP(=O)(O)OC[C@H]1O[C@@H](n2cnc3c(N)ncnc32)[C@H](O)[C@@H]1OP(=O)(O)O)C(O)C(=O)NCCC(=O)NCCS (some centres undefined) | 40µM* | / | / | -30%[12.7 µM] | / | /

Screening results as filed in PubChem BioAssay.
